Data reported in PubChem BioAssay AID1159580 (chemical genetic matrix, 2015).
The campaign covered roughly 5,500 compounds. About 2,000 (36%) were called active. Not shown: some 18% with an inconclusive outcome. Cut-off read from the data, not from the text of the source: active = normalized growth mostly below about 0.91 (no sharp cut-off); inconclusive = no clear call, values can overlap the other calls; inactive = mostly above about 0.92. Some of the results follow.

Test: chemical genetic growth profiling, strain panel (AID 1159580);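 note: tested at 20 µM; growth read once vehicle control cultures reached saturation at 30 °C; 1 = growth at the plate median or of vehicle wells; lower values mean less growth of the strain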
Conditions: growth OD

Measured: normalized growth

COc1ccc2c(c1)[nH]c1c(C)nccc12
inactive: S. cerevisiae deletion strains, locus YJR075W, strain HOC1, stronger effect = lower value 1.02 | S. cerevisiae deletion strains, locus YKL009W, strain mrt4, stronger effect = lower value 0.954 | S. cerevisiae deletion strains, locus YKL068W, stronger effect = lower value 0.978 | S. cerevisiae deletion strains, locus YKL085W, strain MDH1 (second series), stronger effect = lower value 0.979 | S. cerevisiae deletion strains, locus YKL085W, strain MDH1, stronger effect = lower value 0.979 | S. cerevisiae deletion strains, locus YKL160W, strain elf1, stronger effect = lower value 0.996 | S. cerevisiae deletion strains, locus YKL190W, strain CNB1, stronger effect = lower value 1.01 | S. cerevisiae deletion strains, locus YKR001C, strain vps1, stronger effect = lower value 0.962 | S. cerevisiae deletion strains, locus YKR026C, strain gcn3, stronger effect = lower value 0.978 | S. cerevisiae deletion strains, locus YKR091W, strain srl3, stronger effect = lower value 0.996 | S. cerevisiae deletion strains, locus YLL001W, strain dnm1, stronger effect = lower value 0.987 | S. cerevisiae deletion strains, locus YLL026W, stronger effect = lower value 0.993 | S. cerevisiae deletion strains, locus YLL041C, strain sdh2, stronger effect = lower value 0.993 | S. cerevisiae deletion strains, locus YLR027C, strain aat2, stronger effect = lower value 0.992 | S. cerevisiae deletion strains, locus YLR039C, strain RIC1, stronger effect = lower value 1.22 | S. cerevisiae deletion strains, locus YLR058C, strain SHM2, stronger effect = lower value 1.01 | S. cerevisiae deletion strains, locus YLR102C, strain apc9, stronger effect = lower value 0.981 | S. cerevisiae deletion strains, locus YLR113W, strain HOG1, stronger effect = lower value 1 | S. cerevisiae deletion strains, locus YLR221C, strain rsa3, stronger effect = lower value 0.995 | S. cerevisiae deletion strains, locus YLR258W, strain gsy2, stronger effect = lower value 0.995 | S. cerevisiae deletion strains, locus YLR262C, strain YPT6 (second series), stronger effect = lower value 1.03 | S. cerevisiae deletion strains, locus YLR262C, strain YPT6, stronger effect = lower value 1.21 | S. cerevisiae deletion strains, locus YLR268W, strain sec22, stronger effect = lower value 1 | S. cerevisiae deletion strains, locus YLR320W, strain mms22, stronger effect = lower value 1 | S. cerevisiae deletion strains, locus YLR330W, strain CHS5, stronger effect = lower value 0.997 | S. cerevisiae deletion strains, locus YLR342W, strain FKS1 (second series), stronger effect = lower value 1.02 | S. cerevisiae deletion strains, locus YLR342W, strain FKS1, stronger effect = lower value 1 | S. cerevisiae deletion strains, locus YLR357W, strain rsc2, stronger effect = lower value 0.978 | S. cerevisiae deletion strains, locus YLR370C, strain arc18, stronger effect = lower value 1 | S. cerevisiae deletion strains, locus YLR371W, strain rom2, stronger effect = lower value 0.979 | S. cerevisiae deletion strains, locus YLR384C, strain iki3, stronger effect = lower value 0.999 | S. cerevisiae deletion strains, locus YLR418C, strain cdc73, stronger effect = lower value 1.03 | S. cerevisiae deletion strains, locus YML016C, strain PPZ1, stronger effect = lower value 1.01 | S. cerevisiae deletion strains, locus YML032C, strain rad52, stronger effect = lower value 0.926 | S. cerevisiae deletion strains, locus YML120C, strain ndi1, stronger effect = lower value 1 | S. cerevisiae deletion strains, locus YML124C, strain tub3, stronger effect = lower value 0.982 | S. cerevisiae deletion strains, locus YMR058W, strain fet3, stronger effect = lower value 0.983 | S. cerevisiae deletion strains, locus YMR078C, strain ctf18, stronger effect = lower value 0.976 | S. cerevisiae deletion strains, locus YMR125W, strain sto1, stronger effect = lower value 0.975 | S. cerevisiae deletion strains, locus YMR129W, stronger effect = lower value 0.988 | S. cerevisiae deletion strains, locus YMR205C, strain PFK2, stronger effect = lower value 0.999 | S. cerevisiae deletion strains, locus YMR223W, strain ubp8, stronger effect = lower value 0.962 | S. cerevisiae deletion strains, locus YMR231W, strain pep5, stronger effect = lower value 1.01 | S. cerevisiae deletion strains, locus YMR263W, strain SAP30, stronger effect = lower value 1.01 | S. cerevisiae deletion strains, locus YMR307W, strain GAS1, stronger effect = lower value 1.12 | S. cerevisiae deletion strains, locus YNL067W, strain RPL9B, stronger effect = lower value 0.971 | S. cerevisiae deletion strains, locus YNL071W, strain lat1, stronger effect = lower value 0.991 | S. cerevisiae deletion strains, locus YNL128W, strain TEP1, stronger effect = lower value 1.03 | S. cerevisiae deletion strains, locus YNL153C, strain GIM3, stronger effect = lower value 1.02 | S. cerevisiae deletion strains, locus YNL183C, strain NPR1, stronger effect = lower value 0.982 | S. cerevisiae deletion strains, locus YNL209W, strain ssb2, stronger effect = lower value 0.996 | S. cerevisiae deletion strains, locus YNL233W, strain BNI4, stronger effect = lower value 1.01 | S. cerevisiae deletion strains, locus YNL248C, strain rpa49, stronger effect = lower value 0.966 | S. cerevisiae deletion strains, locus YNL250W, strain rad50, stronger effect = lower value 0.986 | S. cerevisiae deletion strains, locus YNL271C, strain bni1, stronger effect = lower value 0.991 | S. cerevisiae deletion strains, locus YNL298W, strain CLA4, stronger effect = lower value 0.968 | S. cerevisiae deletion strains, locus YNL307C, strain MCK1, stronger effect = lower value 0.967 | S. cerevisiae deletion strains, locus YNL322C, strain KRE1 (second series), stronger effect = lower value 1 | S. cerevisiae deletion strains, locus YNL322C, strain KRE1, stronger effect = lower value 1.01 | S. cerevisiae deletion strains, locus YNR049C, strain mso1, stronger effect = lower value 0.997 | S. cerevisiae deletion strains, locus YNR052C, strain pop2, stronger effect = lower value 0.961 | S. cerevisiae deletion strains, locus YOL006C, strain TOP1, stronger effect = lower value 0.963 | S. cerevisiae deletion strains, locus YOL012C, strain htz1 1.03 | S. cerevisiae deletion strains, locus YOL147C, strain pex11, stronger effect = lower value 0.984 | S. cerevisiae deletion strains, locus YOR001W, strain rrp6, stronger effect = lower value 1.02 | S. cerevisiae deletion strains, locus YOR061W, strain CKA2, stronger effect = lower value 1.04 | S. cerevisiae deletion strains, locus YOR069W, strain VPS5, stronger effect = lower value 1 | S. cerevisiae deletion strains, locus YOR070C, strain gyp1, stronger effect = lower value 0.995 | S. cerevisiae deletion strains, locus YOR080W, strain dia2, stronger effect = lower value 1.01 | S. cerevisiae deletion strains, locus YOR083W, strain WHI5, stronger effect = lower value 0.996 | S. cerevisiae deletion strains, locus YOR106W, strain vam3, stronger effect = lower value 0.983 | S. cerevisiae deletion strains, locus YOR136W, strain idh2, stronger effect = lower value 0.971 | S. cerevisiae deletion strains, locus YOR144C, strain elg1, stronger effect = lower value 0.988 | S. cerevisiae deletion strains, locus YOR184W, strain ser1, stronger effect = lower value 0.953 | S. cerevisiae deletion strains, locus YOR231W, strain MKK1, stronger effect = lower value 1 | S. cerevisiae deletion strains, locus YOR265W, strain rbl2, stronger effect = lower value 0.996 | S. cerevisiae deletion strains, locus YOR270C, strain vph1, stronger effect = lower value 0.974 | S. cerevisiae deletion strains, locus YOR290C, strain snf2, stronger effect = lower value 0.99 | S. cerevisiae deletion strains, locus YOR316C, strain cot1, stronger effect = lower value 0.985 | S. cerevisiae deletion strains, locus YPL051W, strain arl3, stronger effect = lower value 0.986 | S. cerevisiae deletion strains, locus YPL055C, strain LGE1, stronger effect = lower value 1.02 | S. cerevisiae deletion strains, locus YPL078C, strain atp4, stronger effect = lower value 0.995 | S. cerevisiae deletion strains, locus YPL106C, strain sse1, stronger effect = lower value 0.972 | S. cerevisiae deletion strains, locus YPL240C, strain hsp82, stronger effect = lower value 0.981 | S. cerevisiae deletion strains, locus YPL241C, strain CIN2, stronger effect = lower value 1.01 | S. cerevisiae deletion strains, locus YPL256C, strain CLN2, stronger effect = lower value 1.01 | S. cerevisiae deletion strains, locus YPR119W, strain clb2, stronger effect = lower value 0.988 | S. cerevisiae deletion strains, locus YPR141C, strain kar3, stronger effect = lower value 0.979 | S. cerevisiae deletion strains, locus YPR163C, strain tif3, stronger effect = lower value 0.975 | S. cerevisiae deletion strains, locus YPR167C, strain met16, stronger effect = lower value 1 | S. cerevisiae deletion strains, strain wtn01, stronger effect = lower value 0.998 | S. cerevisiae strains, strain wild type, stronger effect = lower value 0.998
